# This is part of a sample that, as a whole, favours compounds with a hit. Of some 83,000 tested, about 20% had one in any assay.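 The endpoint reported here, percent growth, reads 100 for growth as untreated, 0 for no net growth and -100 for all cells dead.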 Active and inactive are the calls of the source. How the source made its calls: active means growth percent below 10; inactive means the rest.
# System: RPMI-8226 leukemia
# Assay: NCI-60 one-dose screen, 48 h (100 = growth as untreated, 0 = no growth, -100 = all killed)
# Settings: 10 µM unless noted
row,Compound,growth
1,Cn1c(=O)cc2c3c(c(NCCCO)ccc31)C(=O)c1ccccc1-2,54.6% (inactive)
2,O=C(OC(CO)C(=O)NC12CC3CC(CC(C3)C1)C2)c1ccc(Cl)cc1 (configuration not stated),98% (inactive)
3,N#Cc1nc(-c2ccc(F)cc2)oc1S(=O)(=O)N1CCCCC1,49.4% (inactive)
4,COC1/C=C/OC2(C)Oc3c(C)c(O)c4c(O)c(c(/C=N/Nc5ccc([N+](=O)[O-])cc5[N+](=O)[O-])c(O)c4c3C2=O)NC(=O)C(C)=C/C=C/C(C)C(O)C(C)C(O)C(C)C(OC(C)=O)C1C (configuration not stated),7.67% (active)
5,O=C1c2c(c3c4ccccc4[nH]c3c3ccc4ccccc4c23)C(=O)N1CCN1CCOCC1,7.91% (active)
6,NC(=O)c1cc(I)ccc1NC(=O)/C=C/c1ccccc1,-5.89% (active)
7,COC(=O)c1c2c(c(C)[n+]([O-])c1C)C(=O)C(NCc1cccc(OC)c1)=CC2=O,33.1% (inactive)
8,COc1ccc(CNc2c3ccccc3nc3ccccc23)cc1,15.8% (inactive)
9,N=C(N)c1ccc(-c2ccc(-c3ccc(Cl)c(Cl)c3)s2)nc1,-8.11% (active)
10,Nc1c(C(=O)Nc2ccccc2F)sc2nc3c(cc12)CCCC3,28% (inactive)
11,Cc1ccc2c(n1)C(=O)C(Br)=C(C1CCCC1)C2=O,55.9% (inactive)
12,N#CC1=C(N)Oc2c(sc3c(Br)cccc23)C1c1ccc(Cl)cc1 (configuration not stated),12.6% (inactive)
13,COc1ccc(/C=C(\C#N)n2nnc3cc(F)c(F)cc32)cc1,70.5% (inactive)
14,COc1cc(NS(=O)(=O)c2ccc(-c3cnc(C4CC4)o3)cc2)ccc1F,20.2% (inactive)
15,CN1CCN(c2cc(Nc3cc(C4CC4)[nH]n3)nc(Nc3ccc(CC(=O)NCc4cccc(F)c4)cc3)n2)CC1,54.3% (inactive)
16,O=C(Nc1cccc2ccccc12)NC1CC1,105% (inactive)
17,CN(C)CC(C)(C)C(=O)/C=C/c1ccccc1,-23.4% [25 µM] (active)
18,COc1ccc(-c2nn(-c3cccc(Cl)c3)cc2-c2cc(-c3ccc(Br)cc3)nc(N)n2)cc1,84.1% (inactive)
19,COc1cc2c(c(OC)c1OC)CCC(c1cccc(NC(=O)c3ccc(Br)cc3)c1)O2 (configuration not stated),56.8% (inactive)

row,Compound,growth
1,CCOC(=O)C#Cc1c(C(=O)OCC)nnn1Cc1ccc([N+](=O)[O-])cc1,11.4% (inactive)
2,O=C(N/N=C/c1c(Cl)cccc1Cl)c1cccnc1Nc1cccc(C(F)(F)F)c1,3.23% (active)
3,C#COc1cccc(Nc2c(C#N)cnc3ncc(NC(=O)CCl)cc23)c1,-18.2% [6.25 µM] (active)
4,CC(C)(Sc1cc(C(C)(C)C)c(O)c(C(C)(C)C)c1)Sc1cc(C(C)(C)C)c(OC(=O)CCCC(=O)O)c(C(C)(C)C)c1,37.2% (inactive)
5,COc1c(B(O)O)cccc1-c1cc(C)c2c(ccc3[nH]ncc32)n1,68.7% (inactive)
6,CCOC(=O)C1=C(N)Oc2c(sc3c(F)cccc23)C1c1ccc(O)cc1 (configuration not stated),25.2% (inactive)
7,OCCn1cc(-c2nc(-c3c[nH]c4ncccc34)cs2)c2cc(F)ccc21,53.6% (inactive)
8,O=C(/C=C/c1cccs1)Nc1ncc(Cc2ccccc2F)s1,23.7% (inactive)
9,COc1ccc(CN2c3ccccc3Sc3ccccc32)cc1F,21.2% (inactive)
10,CCN1C(=O)N(CC)C2C1NN=c1s/c(=C\c3ccccc3F)c(=O)n12 (configuration not stated),21.4% (inactive)
11,CS(=O)(=O)Nc1cncc(-c2ccc3ncnc(Nc4cncc(Cl)c4)c3c2)c1,102% (inactive)
12,C1CN(SSN2CCOCC2)CCO1,1.55% [100 µM] (active)
13,CS(=O)(=O)c1ccc(-c2cnn3ccc(-c4cccc(S(=O)(=O)C5CC5)c4)nc23)cc1,49.1% (inactive)
14,CN1C(=O)/C(=C\c2nc([P+](c3ccccc3)(c3ccccc3)c3ccccc3)c(N3CCOCC3)o2)SC1=S,-21.1% (active)
15,C=C(C)[C@@H]1CCC[C@]2(COS(=O)(=O)c3ccc(C)cc3)CC[C@]3(C)[C@@H](CC[C@@H]4[C@@]5(C)CCCNC(C)(C)[C@@H]5CC[C@]43C)[C@@H]12,-14.8% (active)
16,Clc1ccc2c(c1)C(c1c[nH]c3ccccc13)(c1c[nH]c3ccccc13)CCO2,42.3% (inactive)
17,O=C(NCCNc1nccc(Nc2ccc(S(=O)(=O)Nc3ccccn3)cc2)n1)c1cccc([N+](=O)[O-])c1,96.1% (inactive)
18,COc1cc2ncnc(Nc3ccc(S(=O)(=O)Nc4cc(C)on4)cc3)c2cc1OCCCN1CCN(c2ccc(F)cc2)CC1,114% (inactive)

# From PubChem BioAssay (NCI)
